Data from PMC4336329 (PLoS ONE, 2015).
The campaign covered roughly 310,000 compounds. About 14,000 (4.5%) showed an effect of 50% or more. Effects have a minus sign here. Shown is part of a subset that was picked to be rich in strong results.

biological target: human ether-à-go-go-related gene (hERG) potassium channel (human, UniProt Q12809); experiment: primary screen, population patch clamp on CHO cells stably expressing hERG; higher = less effect of the substance
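Further: peak tail current of the secondary pulse compared with the same well before compound.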

Sequence of human ether-à-go-go-related gene (hERG) potassium channel (Q12809 whole entry, looked up): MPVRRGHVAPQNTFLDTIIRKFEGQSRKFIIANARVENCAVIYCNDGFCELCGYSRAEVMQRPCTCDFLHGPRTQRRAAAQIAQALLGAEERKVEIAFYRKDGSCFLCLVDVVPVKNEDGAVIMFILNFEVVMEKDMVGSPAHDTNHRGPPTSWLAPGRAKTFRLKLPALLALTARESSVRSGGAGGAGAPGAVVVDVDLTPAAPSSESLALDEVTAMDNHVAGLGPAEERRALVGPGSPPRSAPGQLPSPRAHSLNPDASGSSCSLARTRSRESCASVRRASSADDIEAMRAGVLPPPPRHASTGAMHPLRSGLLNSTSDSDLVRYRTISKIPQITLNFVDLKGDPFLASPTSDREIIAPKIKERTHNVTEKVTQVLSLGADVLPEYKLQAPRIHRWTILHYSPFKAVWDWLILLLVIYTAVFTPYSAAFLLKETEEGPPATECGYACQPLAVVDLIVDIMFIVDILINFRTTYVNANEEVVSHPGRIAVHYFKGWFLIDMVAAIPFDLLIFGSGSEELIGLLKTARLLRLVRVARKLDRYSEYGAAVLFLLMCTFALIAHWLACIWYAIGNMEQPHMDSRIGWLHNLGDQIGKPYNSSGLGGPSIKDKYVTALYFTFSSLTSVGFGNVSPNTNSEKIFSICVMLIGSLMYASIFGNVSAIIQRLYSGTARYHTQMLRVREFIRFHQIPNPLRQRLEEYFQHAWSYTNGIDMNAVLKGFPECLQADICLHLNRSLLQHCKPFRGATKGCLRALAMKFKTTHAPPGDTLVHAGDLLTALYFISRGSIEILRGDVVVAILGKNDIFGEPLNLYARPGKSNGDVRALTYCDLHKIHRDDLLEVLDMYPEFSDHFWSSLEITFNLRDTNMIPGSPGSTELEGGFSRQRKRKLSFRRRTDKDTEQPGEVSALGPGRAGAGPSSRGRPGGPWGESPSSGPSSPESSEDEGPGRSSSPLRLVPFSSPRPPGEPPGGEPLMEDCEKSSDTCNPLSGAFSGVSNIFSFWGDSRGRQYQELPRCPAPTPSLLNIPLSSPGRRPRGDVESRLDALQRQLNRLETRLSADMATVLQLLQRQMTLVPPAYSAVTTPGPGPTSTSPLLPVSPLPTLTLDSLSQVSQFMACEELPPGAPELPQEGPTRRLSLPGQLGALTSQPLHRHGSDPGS

Row | SMILES | hERG current change (%, negative = inhibition) at 10uM [%]
1 | CCNC(=O)COC(=O)c1cc(-c2ccccc2)nn1-c1ccccc1 | -61.8
2 | CCN1CCN(c2ncc(C(=O)Nc3c(F)cc(F)cc3Br)c3ccccc23)CC1 | -60
3 | CC(C)=CCCC(C)CN1CCC(N2CCC(C(=O)N3CCOCC3)CC2)CC1 (centres unmarked) | -60.4
4 | Cc1cc(C)cc(NC(=O)C(OC(=O)c2ccc(O)cc2)c2ccccc2)c1 (centres unmarked) | -15.2
5 | CCOc1cc(/C=N/O)cc(Br)c1OCC(=O)NCc1ccccc1 | 1.7
6 | O=C(CN1C(=O)C2C3C=CC(C4CC34)C2C1=O)Oc1ccccc1 (centres unmarked) | 0.512
7 | Cc1n[nH]c(C)c1CCCCOc1ccc([N+](=O)[O-])cc1 | -16.4
8 | C[C@@H]1C(=O)O[C@H]2[C@H]1CC[C@@]1(C)C(=O)C=C[C@@](C)(O)[C@H]21 | 15.6
9 | CCOCCOC(=O)c1[nH]c2c(c1C)C(=O)CC(c1ccccc1)C2 (centres unmarked) | 7.35
10 | Cc1onc(-c2c(Cl)cccc2Cl)c1C(=O)N1CCN(c2ccccc2F)CC1 | 7.58
11 | O=C(COc1ccccc1)NCC(=O)Nc1ccncc1 | 1.26
12 | COc1cccc(OC)c1OCCCNC1CCCC1.O=C(O)C(=O)O | -7.84
13 | O=C(NCc1ccc2c(c1)OCO2)c1ccccc1Cl | -2.6
14 | C=CCOC(=O)C1=C(C)NC(SCC(=O)N(CC)CC)=C(C#N)C1c1ccccc1 (centres unmarked) | -21.9
15 | CCCNC(=O)c1csc(Nc2cccc3ccccc23)n1 | -30
16 | CCN1/C(=C\C=C2\C(=O)N(C)C(=S)N2C)Sc2ccccc21 | 24
17 | COCCN(Cc1cc2cc3c(cc2nc1Cl)OCO3)C(=O)c1ccc(C)cc1 | -53.2
18 | CCOc1ccc(NC(=O)CN(C)C(=O)c2ccc(N3CCOCC3)c([N+](=O)[O-])c2)cc1OCC | -19.1
19 | CC1=Nn2c(nnc2-c2ccco2)SC1 | -3.87
20 | COc1cc(CN2CCCC(C(=O)c3ccc(C(C)(C)C)cc3)C2)cc(OC)c1O (centres unmarked) | -47.3
21 | O=C(CSc1ccccc1)N1CCN(C(=O)c2ccco2)CC1 | -10.1
22 | COc1ccc(C(=O)Nc2nc3c(s2)CCCC3)cc1S(=O)(=O)N1CCCc2ccccc21 | -2.36
23 | Cn1c(=O)c2c(nc(OCc3cccnc3)n2Cc2ccccc2)n(C)c1=O | -32.8

Row | SMILES | hERG current change (%, negative = inhibition) at 10uM [%]
24 | Nc1nc(N2CCN(c3ccccc3)CC2)n[nH]1 | 4.2
25 | CCN1CCN(c2c(Cl)cccc2NC(=O)c2cccs2)CC1 | -73.8
26 | COc1ccc(CCNc2c3ccccc3nc3ccccc23)cc1OC.Cl | -69.7
27 | Cc1ccc(-c2nnc(N3CCN(C(=O)c4ccco4)CC3)c3ccccc23)cc1 | -75.2
28 | O=C(CN1C(=O)NC2(CCCCC2)C1=O)N1CCN(S(=O)(=O)c2cccc(F)c2)CC1 | -61.8
29 | O=C(NNC(=O)C1CCN(Cc2cccc(F)c2)CC1)c1cccc(Cl)c1 | -8.28
30 | N#CC(C#N)=Cc1cnc(N2CCN(c3ccccc3)CC2)s1 | 23
31 | Cc1ccc(NC(=O)c2ccc3c(=O)n4c(nc3c2)CCCCC4)cc1F | -24.6
32 | Cc1nc2c(Br)c3nc(C(F)(F)F)[nH]c3c(Br)c2[nH]1 | -4.86
33 | O=C(NCC(=O)N(c1ccc(F)cc1)C(C(=O)NC1CCCC1)c1cccnc1)c1cccs1 (centres unmarked) | 7.21
34 | CCOc1cc(NC(=S)NCC2CCCO2)c(OCC)cc1NC(=O)C1CC1 (centres unmarked) | 36.2
35 | COc1ccc(CCC(=O)OC(C)C(=O)c2ccc(C)cc2)cc1 (centres unmarked) | 0.769
36 | COc1ccc2c(c1)CCCN2C(N)=Nc1ccc(Cl)cc1 | -63.7
37 | COc1ccc(S(=O)(=O)N2CCOCC2)c(Cl)c1Cl | -18.3
38 | CC(C)=CCCC(C)CN(C)CCc1ccccn1 (centres unmarked) | -65.4
39 | O=C(Cn1c(C(=O)NCCCN2CCOCC2)cc2sccc21)c1ccccc1 | -16.5
40 | CC(=O)N1c2c(cc(Br)cc2S(=O)(=O)NCC2COc3ccccc3O2)CC1C (centres unmarked) | -44.5
41 | Cc1ccc(CS(=O)(=O)CCC(=O)NCCN2CCCCC2C)cc1 (centres unmarked) | -2.59
42 | CCOc1cccc2sc(Cl)nc12 | 13.7
43 | CC(c1ccccc1)N1C(=O)c2ccc(C(=O)NCc3cccnc3)cc2C1=O (centres unmarked) | -18.4
44 | CN(Cc1ccccc1)S(=O)(=O)c1ccc(OCC(=O)NCc2cccnc2)cc1 | 0.509
45 | CC(=O)OCC(=O)N1CCN(c2ccc([N+](=O)[O-])cc2)CC1 | -63.3
46 | CCOc1ccc(CN2CCN(Cc3cccc4nonc34)CC2CCO)cc1 (centres unmarked) | -77.1

Row | SMILES | hERG current change (%, negative = inhibition) at 10uM [%]
47 | CC(C)(C)NC(=O)CCN(/N=C/c1ccccc1F)C1=NS(=O)(=O)c2ccccc21 | 15.7
48 | COc1ccc(C(=O)Nc2ccc(N3CCOCC3)cc2)cc1S(=O)(=O)NC1CCCC1 | 13.1
49 | COc1cc(C)nc(N2CCCC(C(=O)Nc3cc(Cl)ccc3OC)C2)n1 (centres unmarked) | 9.96
50 | COc1ccc(NC(=O)N2CCN(S(C)(=O)=O)CC2)cc1OC | -0.713
51 | N#CCc1ccccc1C(=O)OCC(=O)N(Cc1ccccc1)Cc1ccccc1 | -52.1
52 | Cc1cccc(C)c1OCC(=O)N1CC2(C)CC1CC(C)(C)C2 (centres unmarked) | -7.94
53 | COCCNC(=O)C(c1ccc(O)cc1)N(Cc1ccco1)C(=O)CCC(=O)Nc1ccccn1 (centres unmarked) | 23.8
54 | Cc1ccc2nc(CSc3nnc4ccccn34)cc(=O)n2c1 | 13.2
55 | CCN(CC)S(=O)(=O)c1ccc(N2CCOCC2)c(NC(=O)COc2ccccc2C#N)c1 | -3.3
56 | COc1ccc(NS(=O)(=O)c2cccc(C(=O)NCC(c3ccco3)N3CCCC3)c2)cc1 (centres unmarked) | -36.8
57 | COC(=O)c1ccc(-c2cc(C(=O)O)c3cc4c(cc3n2)OCCO4)cc1 | -0.776
58 | CC(OCC(O)CN(C)Cc1nc2ccccc2c(=O)[nH]1)c1ccc(Cl)cc1 (centres unmarked) | -34
59 | Cc1ccc(-c2nn3nnnc3c3ccccc23)cc1 | 14.3
60 | COCCCn1c(SCC(=O)Nc2sc3c(c2C#N)CCCC3)nnc1-c1ccncc1 | -49.4
61 | Cn1c(=NC(=O)CS(=O)(=O)c2ccccc2)sc2cc([N+](=O)[O-])ccc21 | -36.5
62 | O=C(Nc1ccc(Cl)cn1)c1cccc(S(=O)(=O)N2CCOCC2)c1 | -65.4
63 | COc1ccc(/C=C(\C#N)C(=O)OCC(=O)NCc2ccccc2Cl)cc1 | 6.86
64 | CN1CCN(C(=O)c2cc3ccccc3[nH]2)CC1 | -3.26
65 | CCc1cccc(NC(=O)C2CCN(S(=O)(=O)c3ccc4c(c3)CC(C)N4C(C)=O)CC2)c1 (centres unmarked) | 2.05
66 | Cc1ccc(-c2[nH]nc3c2C(c2ccsc2)C(C#N)=C(N)O3)cc1 (centres unmarked) | -18.9
67 | COc1cc(C(=O)OC(C)C(=O)Nc2ccc3c(c2)OCO3)ccc1OCc1c(C)noc1C (centres unmarked) | 15.8
68 | COc1ccc(C(C)(C)C)cc1NC(=O)CN1C(=O)C(=O)N(Cc2ccco2)C1=O | 2.86
69 | CCN1CCN(c2c(C(=O)c3ccc(OC)cc3)cnc3ccccc23)CC1 | -80.3

Row | SMILES | hERG current change (%, negative = inhibition) at 10uM [%]
70 | COc1ccc(C(CCN)c2ccc3c(c2)OCO3)cc1 (centres unmarked) | 1.93
71 | COc1ccc(C2=NS(=O)(=O)N(C)C(C(=O)Nc3ccc4c(c3)OCO4)=C2)cc1 | -4.37
72 | COc1ccc(CCN(C)Cc2c(F)cccc2F)cc1OC | -25.6
73 | O=C(C/C=N/OCc1ccc(Cl)cc1Cl)c1ccccc1 | -6.79
74 | O=C(CCc1nnc2ccc(NCc3ccco3)nn12)N1CCN(c2ccccc2)CC1 | -56.3
75 | CC(=O)O[C@H]1CC[C@@]2(C)[C@@H](CC[C@@H]3[C@@H]2CC[C@]2(C)[C@@H](C(C)(C)O)C[C@@H]32)C1 | 9.09
76 | COc1ccc(CCNC2CCC(c3ccccc3)CC2)cc1 (centres unmarked) | -70.8
77 | COc1cc(CN2CCN(Cc3cccc(OC)c3OC)CC2)cc(OC)c1 | -34.2
78 | CN1CCN(c2ccc(S(C)(=O)=O)cc2[N+](=O)[O-])CC1 | -2.78
79 | COc1cc(CN2CCC(C(N)=O)CC2)ccc1OCc1ccccc1.O=C(O)C(=O)O | -39.9
80 | O=C(OCC(=O)c1ccc(Cl)cc1Cl)c1cnccn1 | -58.3
81 | Cc1ccc(NC(=O)c2sc(Cl)nc2-c2ccccc2)cc1 | 18.2
82 | FC(F)(F)C1CCCN(c2nsc3ccccc23)C1 (centres unmarked) | 19.1
83 | CCC(C(=O)Nc1cc(C)nn1-c1nc(C)cc(C)n1)c1ccccc1 (centres unmarked) | -67.7
84 | COc1ccc(NC(=O)C2CCCN(S(=O)(=O)c3ccc4c(c3)CCCN4C(C)=O)C2)cc1 (centres unmarked) | 9.31
85 | CC(Oc1ccc2c3c(c(=O)oc2c1)CCCC3)C(=O)NCc1ccncc1 (centres unmarked) | 4.36
86 | Cc1cccc(-c2sc(Nc3ccccc3)n[n+]2-c2ccc(F)cc2)c1.[Cl-] | 21.7
87 | Cc1ccccc1CN1CCN(C/C=C/c2ccccc2)CC1 | 8.81
88 | COCCCn1cc(C(=O)c2ccccc2OCC(=O)Nc2cccc(F)c2)cc(C#N)c1=O | -35.9
89 | Nc1c(Cl)ncnc1NCC(O)CO (centres unmarked) | 17.7
